The source of these data is PubChem BioAssay (NCI).

Compounds without any hit were thinned out: in the full panel of roughly 83,000, 20% have a hit.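 Cell lines were cultured in 96-well plates, exposed to a single compound concentration, and assessed for percent growth 48 hours later.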 A number with no mark means an inactive call. Calls of active or inactive are those of the source. The calls were made as follows: active = growth percent below 10; inactive = the rest.

Among the test systems are NCI-H23 lung; NCI-H226 lung; NCI-H322M lung; HOP-62 NSCLC; NCI-H460 lung; HOP-92 NSCLC; NCI-H522 lung; A549/ATCC NSCLC; 786-0 renal; COLO 205 colon.
Common to all, as to test: NCI-60 one-dose screen, 48 h (100 = growth as untreated, 0 = no growth, -100 = all killed)
What all share (conditions): 10 µM unless noted

Turning to `O=C(CCCCCCN1CC(=O)N2[C@@H](C3CC3)c3[nH]c4ccccc4c3C[C@H]2C1=O)NO`, the growth with NCI-H23 lung was 66.4%; with NCI-H226 lung it was 95%; in the assay on NCI-H322M lung, 74.6%; in the assay on HOP-62 NSCLC, 69.6%; in the assay with NCI-H460 lung, 74.5%; in the assay with HOP-92 NSCLC it was 53.4%. The growth with NCI-H522 lung was 24.4%; in the assay on A549/ATCC NSCLC, 99%; in the assay on 786-0 renal it was 108%; in the assay with COLO 205 colon, 98%.
With `C#CCOc1ccccc1C(OC(=O)c1ccccc1)C(=O)NC(C)(C)C(C)(C)C` (stereo not given), the growth in the assay on NCI-H23 lung was 82.4%; in the assay on NCI-H226 lung, 82.1%; with NCI-H322M lung it was 90.4%; in the assay with HOP-62 NSCLC, 88.4%; in the assay with NCI-H460 lung, 89.7%; in the assay on HOP-92 NSCLC, 71%. For the same molecule, the growth in the assay with NCI-H522 lung was 73.4%; in the assay with A549/ATCC NSCLC, 74%; in the assay on 786-0 renal it was 84.7%; in the assay on COLO 205 colon it was 85.1%.
For `CC(=O)OC[C@]12CC[C@@H](C(=O)/C=C/c3cccnc3)[C@@H]1[C@H]1CC[C@@H]3[C@@]4(C)CC[C@H](OC(C)=O)C(C)(C)[C@@H]4CC[C@@]3(C)[C@]1(C)CC2`, the growth in the assay with NCI-H23 lung was 1.02% (active); in the assay with NCI-H226 lung it was -70.5% (active); with NCI-H322M lung, 53.5%; in the assay on HOP-62 NSCLC it was 28.1%; with NCI-H460 lung it was 7.8% (active); in the assay on HOP-92 NSCLC, -29.1% (active). In addition, the growth is -20.3% (active) with NCI-H522 lung, 23.1% in the assay on A549/ATCC NSCLC, 27.2% in the assay on 786-0 renal and -18.6% (active) with COLO 205 colon.
As to `C/C(=C(/C)C1CC1CCNC1CCC(NC(=O)OC(C)(C)C)CC1)c1ccccc1` (stereo not given), the growth in the assay with NCI-H23 lung was 70.8%; in the assay on NCI-H226 lung, 80.1%; with NCI-H322M lung it was 89.2%; in the assay on HOP-62 NSCLC, 84.4%; in the assay with NCI-H460 lung it was 57.6%; in the assay with HOP-92 NSCLC, 54.8%. Besides, the growth was 68.6% in the assay with NCI-H522 lung, 73.4% with A549/ATCC NSCLC, 65.6% in the assay with 786-0 renal and -56% (active) in the assay on COLO 205 colon.
For `C#Cc1nc(C(=O)NCCCCCCC(=O)NO)cs1`, the growth is -74.6% (active) in the assay on NCI-H23 lung; 39.1% in the assay on NCI-H226 lung; 29.4% in the assay with NCI-H322M lung; 16.9% in the assay with HOP-62 NSCLC; 16% in the assay with NCI-H460 lung; -74.6% (active) in the assay on HOP-92 NSCLC. The growth with NCI-H522 lung was -58.5% (active); in the assay on A549/ATCC NSCLC it was 10.2%; with 786-0 renal, -83.4% (active); with COLO 205 colon it was -61.7% (active).
For the molecule `Cc1cc(NS(=O)(=O)c2ccc(NC(=O)CSc3nc4ccccc4c(=O)n3-c3ccccc3)cc2)no1`, the growth is 92.2% in the assay with NCI-H23 lung; 93.4% in the assay on NCI-H226 lung; 83.9% in the assay with NCI-H322M lung; 98.5% in the assay with HOP-62 NSCLC; 108% in the assay on NCI-H460 lung; 88.6% with HOP-92 NSCLC. For the same molecule, the growth is 91.9% in the assay on NCI-H522 lung, 101% in the assay on A549/ATCC NSCLC, 104% with 786-0 renal and 106% with COLO 205 colon.
For `COc1ccc(C(C)=C(c2ccc(OCCN3CCCCCC3)cc2)c2ccc(OCCN3CCCCCC3)cc2)cc1`, the growth was -40.3% (active) with NCI-H23 lung; -46.1% (active) with NCI-H226 lung; -11.7% (active) with NCI-H322M lung; -52.4% (active) in the assay with HOP-62 NSCLC; -57.2% (active) with NCI-H460 lung; -8.87% (active) with HOP-92 NSCLC. The growth is -52% (active) in the assay with NCI-H522 lung, -35.9% (active) in the assay with A549/ATCC NSCLC, -93.9% (active) in the assay with 786-0 renal and -60.8% (active) in the assay with COLO 205 colon.
For the molecule `NS(=O)(=O)c1ccc(CCn2c(-c3ccc(C(=O)O)cc3)nc(-c3ccccc3)c2-c2ccccc2)cc1`, the growth with NCI-H23 lung is 98.4%; in the assay on NCI-H226 lung, 98.3%; in the assay on NCI-H322M lung it was 97%; with HOP-62 NSCLC it was 104%; in the assay on NCI-H460 lung it was 107%; in the assay on HOP-92 NSCLC it was 94.6%. The growth in the assay with NCI-H522 lung was 96.8%; in the assay with A549/ATCC NSCLC, 105%; with 786-0 renal, 103%; in the assay with COLO 205 colon it was 112%.
With `COc1ccc(OC)c(CCn2cncc2-c2c[nH]c3ccc(Cl)cc23)c1`, the growth in the assay on NCI-H23 lung is 38.1%; in the assay with NCI-H226 lung it was 59.5%; with NCI-H322M lung it was 88.4%; with HOP-62 NSCLC, 49.5%; in the assay on NCI-H460 lung, 46.1%; with HOP-92 NSCLC it was 20.8%. The growth with NCI-H522 lung was 3.34% (active); in the assay on A549/ATCC NSCLC, 33.3%; in the assay with 786-0 renal it was 69.7%; with COLO 205 colon it was 29.8%.
For `Cn1cc(C2=C(c3coc4cc(Br)ccc34)C(=O)NC2=O)c2ccccc21`, the growth is 86.8% with NCI-H23 lung; 74.8% with NCI-H226 lung; 82.2% in the assay on NCI-H322M lung; 71% with HOP-62 NSCLC; 98.6% in the assay on NCI-H460 lung; 93.4% in the assay with HOP-92 NSCLC. Also, the growth was 72% in the assay on NCI-H522 lung, 71.6% in the assay with A549/ATCC NSCLC, 83.7% with 786-0 renal and 71.3% in the assay on COLO 205 colon.
For `O=C(CSc1nnc(-c2cccs2)n1-c1ccccc1)Nc1ccccc1F`, the growth in the assay with NCI-H23 lung is 90.8%; in the assay on NCI-H226 lung it was 96.3%; in the assay with NCI-H322M lung, 103%; in the assay with HOP-62 NSCLC, 76.9%; with NCI-H460 lung it was 96.6%; in the assay with HOP-92 NSCLC, 93%. In addition, the growth in the assay on NCI-H522 lung is 55%; in the assay on A549/ATCC NSCLC, 89.6%; with 786-0 renal it was 99.4%; in the assay on COLO 205 colon, 70.8%.
For `CN1c2ccccc2Sc2cc(/C=N/Nc3ccnc4cc(Cl)ccc34)ccc21`, the growth is 91.6% in the assay on NCI-H23 lung; 90.5% with NCI-H226 lung; 107% in the assay on NCI-H322M lung; 96.6% with HOP-62 NSCLC; 104% with NCI-H460 lung; 82.1% in the assay with HOP-92 NSCLC. For the same molecule, the growth in the assay on NCI-H522 lung is 99.2%; in the assay with A549/ATCC NSCLC, 83.3%; in the assay with 786-0 renal, 89.3%; with COLO 205 colon, 101%.
`C=C(C)[C@@H]1CC[C@]2(COCCCNCCCN)CC[C@]3(C)[C@H](CC[C@@H]4[C@@]5(C)CC[C@H](O)C(C)(C)[C@@H]5CC[C@]43C)[C@@H]12`: the growth in the assay on NCI-H23 lung is -64.7% (active); in the assay on NCI-H226 lung it was 4.38% (active); in the assay with NCI-H322M lung, -90.2% (active); in the assay on HOP-62 NSCLC, -51.3% (active); with NCI-H460 lung, -77.3% (active); in the assay on HOP-92 NSCLC, -76.2% (active). Moreover, the growth is -54.6% (active) in the assay with NCI-H522 lung, -48.7% (active) in the assay with A549/ATCC NSCLC, -81.3% (active) in the assay with 786-0 renal and -65.9% (active) in the assay on COLO 205 colon.
